The values below come from PubChem BioAssay AID624300 (Southern Research Specialized Biocontainment Screening …, 2012).

The whole screen tested about 2,400 compounds, of which about 360 (15%) were called active. A selection follows. Measured potencies and affinities stand elsewhere. Values without a mark were called inactive.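 How the source made its calls: active means viability falls under 70% at one or more tested concentrations, taken as toxicity; inactive means viability stays over 70% at every dose.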

The assay is described as follows: HeLa cell cytotoxicity, dose response, cytotoxicity control for MgcRacGAP inhibitor project (AID 624300).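 Further: 100% = median of untreated control wells on the same plate.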 The settings on record: CellTiter-Glo luminescence, 24 h; series mostly up to 100 µM; viability: at the top concentration.
Usually viability stands for a read-out of living cells in per cent, often relative to untreated cells. For the compound `CC(=O)CC(=O)Nc1ccc(Nc2ccccc2)cc1`, the “viability” value is 94.8%.

Take `COCCCn1c(=S)[nH]c2sc3c(c2c1=O)CCCC3`: the “viability” value is 91.2%.

With `Cc1cc(OCCCCCN2CCCC2)ccc1Cl`, the “viability” value was 86.2%.

Turning to `CCOc1ccc(OCCOCCN2CCCC2)cc1`, the “viability” value is 100%.

In the case of `CN(C)CCCn1c(SCc2ccc(Cl)cc2)nnc1-c1ccncc1`, the “viability” value is 100%.

Turning to `N#CCCN1CCN(CCC#N)c2ccccc21`, the “viability” value is 90.5%.

As for `C/C(CC(=O)Nc1ccc(N(C)C)cc1)=N\NC(=O)c1ccc(F)cc1`, the “viability” value is 98.8%.

Turning to `Cn1cccc1/C=C1\SC(=Nc2ccc(O)cc2)NC1=O`, the “viability” value is 114%.

Consider `Cc1ccccc1CN1CCN(C(=O)c2cccc3ccccc23)CC1`, for which the “viability” value is 86.6%.

As to `O=C(c1ccccc1F)N1CCN(Cc2ccc3c(c2)OCO3)CC1`, the “viability” value was 97.9%.

`Cc1[nH]c2ccccc2c1/C=N\NC(=O)CNc1ccc2c(c1)OCO2`: the “viability” value was 98%.

As for `COc1ccccc1N=NNc1ccccc1OC`, the “viability” value was 94.3%.

As to `COCCNCCOCCOc1ccc(Cl)c(C)c1`, the “viability” value was 93%.

With `COCCCNCCCCOc1c(Cl)cc(C)cc1Br`, the “viability” value is 91.4%.

`Cc1cc(C)c(C)c(OCCNCc2ccccc2)c1`: the “viability” value is 90.7%.

`c1ccc(CN2CCN(CCOCCOc3ccc4c(c3)CCC4)CC2)cc1`: the “viability” value is 95.6%.

Take `CC(=O)Nc1ccc(Oc2nc(-c3ccccn3)nc3ccccc23)cc1`: the “viability” value was 87.7%.

Consider `Cc1ccc(CCC(=O)Nc2ccc(N(C)C)cc2)o1`, for which the “viability” value was 97.1%.

As for `Cc1cc(C(=O)NNC(=O)/C=C/c2ccco2)c(C)o1`, the “viability” value was 118%.

As for `COc1cc(/C=C/C(=O)OCC(=O)NCC2CCCCC2)ccc1O`, the “viability” value is 96.6%.

In the case of `COc1ccc(/C=N/Nc2nc(N3CCCC3)nc(N3CCCC3)n2)cc1O`, the “viability” value is 98%.

For the compound `S=C(c1ccccc1)N1CCN(c2ccccc2)CC1`, the “viability” value is 95.1%.

For the compound `C=CCn1c(SCC(C)=O)nnc1-c1cc(-c2ccccc2)sc1N`, the “viability” value was 80.6%.

With `CCOC(=O)c1oc2cc(O)cc(C)c2c1C`, the “viability” value is 91.3%.

Consider `CCn1c(=S)[nH]c2sc3c(c2c1=O)CCCC3`, for which the “viability” value is 89%.

With `COc1ccc(NCc2cccnc2)cc1`, the “viability” value is 108%.

Regarding `CC(=O)Nc1cccc2cc(O)ccc12`, the “viability” value was 100%.

In the case of `Cc1cc(Oc2ccc(-c3ccccc3)cc2)n2ncnc2n1`, the “viability” value is 97.3%.

As for `CC(=O)c1ccc(NC(=S)Nc2ccc3[nH]c(=O)[nH]c3c2)cc1`, the “viability” value is 116%.

For `COc1cc(C=NNC(=O)c2ccccc2-n2cccc2)ccc1O`, the “viability” value was 123%.

As for `Cc1c(Cl)cccc1Nc1n[nH]c(=S)s1`, the “viability” value was 93%.

`Cc1ccc[n+](CC(=O)Nc2ccc(N(C)C)cc2)c1`: the “viability” value is 102%.

Regarding `Cc1ccc2nc(/N=C(\N)NC(=O)N3c4ccccc4Sc4ccccc43)nc(C)c2c1`, the “viability” value was 94.8%.

`Cc1nc(/N=C(\N)NC(=O)N2c3ccccc3Sc3ccccc32)nc2ccccc12`: the “viability” value is 94.9%.

As for `O=C(NC1CCN(C(=O)N2c3ccccc3Sc3ccccc32)CC1)c1ccccc1F`, the “viability” value is 82.1%.

Consider `CC1(C)CC(NC(=O)N2c3ccccc3Sc3ccccc32)CC(C)(C)N1`, for which the “viability” value is 102%.

On to `Cc1cc2nc(/N=C(\N)NC(=O)N3c4ccccc4Sc4ccccc43)nc(C)c2cc1C`, for which the compound was classed as inactive.

With `Cc1ccc2c(C)nc(/N=C(\N)NC(=O)N3c4ccccc4Sc4ccccc43)nc2c1`, the outcome was inactive.

With `CCOC(=O)C1=C(C)Nc2ccccc2S1`, the “viability” value is 95.5%.

Turning to `COc1ccc2nc(/N=C(\N)NC(=O)N3c4ccccc4Sc4ccccc43)nc(C)c2c1`, the “viability” value is 84.3%.
